Bioassay records: PubChem BioAssay, Johns Hopkins Ion Channel Center
Sampled rows, rich in hits. Any-hit rate of the full collection: about 1.6%.
KCNQ2 enhance: KCNQ2 (rat) channel potentiation | O88943 | CHO-K1 KCNQ2, FluxOR thallium flux fluorescence; active compounds read high | B-score at 10 µM | hit rate 0.54% among 310,000 | AID 2239;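 active = fluorescence ratio B-score at least 3 SD of library B-scores, with initial fluorescence B-score within 3 of them, cut at about 5.3 in these data; same plate scores as AID 2156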;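 also: B-score of peak minus minimum over baseline fluorescence ratio after K+ and Tl+ stimulus; positive B-score means potentiation of KCNQ2 with more thallium influx and brighter signal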
KCNQ2 block: KCNQ2 (rat) channel inhibition; hit rate 1.1% among 310,000; CHO-K1 KCNQ2, FluxOR thallium flux, 20 min; active compounds read low; B-score at 10 µM;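 active = fluorescence ratio B-score at most minus 3 library SDs, with starting brightness B-score within 2 library SDs, cut at about -5.5 in these data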
KCNQ2 inh conf: confirmation of rat KCNQ2 potassium channel inhibitors; KCNQ2-expressing cells, thallium flux, inhibition; active compounds read low; shares compounds with KCNQ2 block; AID 493025; activity change, negative = inhibition, % at 10 µM; hit rate 57% among 1,000;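 also: 0% = vehicle wells and values are ratio percent relative to vehicle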
KCNQ1 spec: KCNQ2 inhibitor that also affects human KCNQ1 channel | shares compounds with KCNQ2 block | KCNQ1-expressing cells, FluxOR thallium flux fluorescence; active compounds read low | activity change, negative = inhibition, % at 10 µM | hit rate 15% among 1,000 | AID 493026;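 active = activity change at least 3 SD of negative controls below their mean in both duplicate wells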;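 also: CHO cells stably transfected with KCNQ1 and depolarized by potassium stimulus; peak minus minimum fluorescence over baseline after thallium addition; 0% = vehicle negative control and -100% = blank without thallium stimulus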
Target sequence (P51787 whole entry, looked up): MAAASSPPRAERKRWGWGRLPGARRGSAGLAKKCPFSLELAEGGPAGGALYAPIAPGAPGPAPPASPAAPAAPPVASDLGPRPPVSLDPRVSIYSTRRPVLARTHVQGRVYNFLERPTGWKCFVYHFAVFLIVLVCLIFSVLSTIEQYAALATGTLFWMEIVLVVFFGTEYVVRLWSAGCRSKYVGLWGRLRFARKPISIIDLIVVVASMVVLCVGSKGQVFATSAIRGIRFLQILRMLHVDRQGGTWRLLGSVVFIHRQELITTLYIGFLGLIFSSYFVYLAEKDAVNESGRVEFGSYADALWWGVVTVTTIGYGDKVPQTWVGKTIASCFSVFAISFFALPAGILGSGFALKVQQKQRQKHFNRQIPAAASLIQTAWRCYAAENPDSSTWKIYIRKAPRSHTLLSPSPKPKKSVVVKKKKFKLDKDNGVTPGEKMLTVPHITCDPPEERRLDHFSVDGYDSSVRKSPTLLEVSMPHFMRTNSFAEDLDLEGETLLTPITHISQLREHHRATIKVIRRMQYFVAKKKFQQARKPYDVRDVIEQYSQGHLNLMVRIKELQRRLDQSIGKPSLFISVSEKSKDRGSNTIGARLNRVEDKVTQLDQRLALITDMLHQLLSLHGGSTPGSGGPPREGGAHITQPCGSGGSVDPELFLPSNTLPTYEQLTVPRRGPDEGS
CHO Tl ctr: activity in parental CHO cells lacking KCNQ2. shares compounds with KCNQ2 block. thallium flux counter-screen; active compounds read low. activity change, % at 10 µM. hit rate 14% among 1,000. AID 493029;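 also: 0% = vehicle negative controls with stimulus buffer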
KCNQ2 patch conf: confirmation of rat KCNQ2 potassium channel inhibitors; AID 588531; calls only at 10 µM; shares compounds with KCNQ2 block; KCNQ2-expressing cells, automated patch clamp current; hit rate 49% among 550
Starred values were filed as active, the others as inactive; i = inactive; · = no result given; + = active, no number. Unless noted, no rule for the calls is given here.

SMILES	KCNQ2 enhance	KCNQ2 block	KCNQ2 inh conf	KCNQ1 spec	CHO Tl ctr	others
Cc1nc2ccccc2c(=O)n1/N=C/c1cccs1	·	i	·	·	·
O=C(Sc1nnc(-c2ccccc2)o1)N1c2ccccc2Sc2ccccc21	-6.8	-6.8*	i	i	i
Cc1ccc(C(=O)N2CCNC(=O)C2CC(=O)Nc2ccccc2)cc1 (centres undefined)	·	i	·	·	·
O=C(Nc1ccccc1N1CCCCC1)c1ncoc1-c1ccc(F)cc1	-7.1	-7.1*	i	i	i
Cc1ccc2c(C)c(C(=O)N3CCN(Cc4ccc5c(c4)OCO5)CC3)oc2c1C	-6.9	-6.9*	i	i	i
CCc1cccc(C)c1NC(=S)NCC(c1cccnc1)N1CCOCC1 (centres undefined)	0.2	i	·	·	·
CCN(CC)CCNC(=O)c1ccc(NC(=O)c2cn(-c3ccccc3)nc2-c2cccs2)cc1	-12	-12*	-42%*	-50%*	-37%*	KCNQ2 patch conf=+
Cc1csc2nc(CNC(=O)C3CCCCC3)cn12	-8.8	-8.8*	i	i	i
CC1(C)CC(=O)C2=C(C1)OC1=C(C(=O)CC(C)(C)C1)C2c1ccc(O)cc1O	·	i	·	·	·
CC(=O)NC(Cc1ccc(C)cc1)C(=O)NC1CCN(C(=O)NCc2ccccc2)CC1 (centres undefined)	·	i	·	·	·
Cc1cccc(-c2cc(C(=O)Nc3cccnc3)c3ccccc3n2)c1	-8	-8*	-47%*	-48%*	-46%*	KCNQ2 patch conf=+
Cc1ccc(S(=O)(=O)NCCc2ccccc2)cc1	·	i	·	·	·
O=C(COc1ccccc1)N=C1SC2CS(=O)(=O)CC2N1Cc1ccccc1 (centres undefined)	·	i	·	·	·
Cc1ccc(OCC(=O)N2CCN(c3nnc(-c4ccc(C)cc4)c4ccccc34)CC2)cc1	-7.7	-7.7*	-33%*	i	i	KCNQ2 patch conf=+
CC(NCC(O)COc1ccc2ccccc2c1)c1ccccc1 (centres undefined)	0.03	i	·	·	·
O=C(CCN1CCOCC1)NNC(=S)NC(=O)c1ccccc1	·	i	·	·	·
Cc1ccc2c(c1)NC(=O)C(CC(=O)Nc1ccc(Br)c(C)c1)O2 (centres undefined)	0.89	i	·	·	·
COc1ccc(CCN(C)C(=O)c2c(C)nn(-c3ccccc3)c2C)cc1OC	·	i	·	·	·
CN(C)c1nc(NCc2ccccc2)nc(SCC(=O)Nc2ccccc2Cl)n1	-6.9	-6.9*	i	i	i
COc1ccc(-c2nc(CSCC(=O)NC3CCCc4ccccc43)c(C)o2)cc1 (centres undefined)	-7.3	-7.3*	-29%*	i	i	KCNQ2 patch conf=+
COc1ccc(C(=O)Nc2ccccc2C(N)=O)cc1	0.25	i	·	·	·
O=C1/C(=C2\C(=O)N(Cc3ccc(F)cc3)c3ccccc32)SC(=S)N1CCS(=O)(=O)O	·	i	·	·	·
CC1=C(C(=O)NC(C)c2ccc3c(c2)OCCO3)C2(CCC(C)CC2)OC1=O (centres undefined)	-10	-10*	-26%*	i	i	KCNQ2 patch conf=+
Brc1cccc(CN2CCCCCC2)c1	0.57	i	·	·	·
O=C1NC(=O)/C(=C\c2ccc(N3CCOCC3)o2)N1	·	i	·	·	·
SMILES	KCNQ2 enhance	KCNQ2 block	KCNQ2 inh conf	KCNQ1 spec	CHO Tl ctr	others
Cc1ccccc1CC(=O)NCC1CCCCC1	4.2	i	·	·	·
CCc1cc2ccc(C)c(C)c2nc1SCC(=O)Nc1cc(C)on1	1.1	i	·	·	·
Clc1ccccc1OCCCOc1cccc2cccnc12	·	i	·	·	·
O=C(Nc1ccc(Br)cc1F)c1cccnc1	0.46	i	·	·	·
COc1ccc(N(CC(=O)NCCSCc2ccco2)S(=O)(=O)c2ccccc2)cc1Cl	·	i	·	·	·
O=[N+]([O-])c1ccc(Sc2cccc[n+]2[O-])c2nonc12	-15	-15*	-64%*	-57%*	-60%*	KCNQ2 patch conf=i
Cc1ccc(-c2nnc(N3CCN(C(=O)COc4ccccc4)CC3)c3ccccc23)cc1	-7.6	-7.6*	-27%*	i	i	KCNQ2 patch conf=+
COCCn1c(N)c(Sc2ccccc2[N+](=O)[O-])c(=O)[nH]c1=O	·	i	·	·	·
CC(C)C[C@H](NC(=O)OC(C)(C)C)C(=O)N[C@@H](CO)[C@H](O)[C@@H]1C[C@@H]1C(=O)N(C)C	0.74	i	·	·	·
CCOC(=O)N1CCC(N(CCOC)C(=O)Nc2ccc(Cl)c(Cl)c2)CC1	-9.4	-9.4*	-25%*	i	i
CCOC(=O)c1c(-c2ccccc2)csc1NC(=O)C(C)NCc1ccco1 (centres undefined)	-7.2	-7.2*	-31%*	i	i	KCNQ2 patch conf=i
CCCCc1nnc(NC(=O)c2ccccc2OCc2c(C)noc2C)s1	0.27	i	·	·	·
CCN(CC)C(=O)CSc1nc2ccccc2c(=O)n1CC1CCCCC1	-6.6	-6.6*	-45%*	-38%*	-30%*	KCNQ2 patch conf=+
N#Cc1ccc(COC(=O)CCc2c[nH]c3ccccc23)cc1	·	i	·	·	·
O=C(C1CCN(S(=O)(=O)c2ccccc2F)CC1)N1CCc2ccccc2C1	1.2	i	·	·	·
Cc1c(Cl)cccc1NC(=O)CSC(N)=O	4.6	i	·	·	·
Cc1ccc(NC(=O)C(NC2CCCC2)c2ccccc2)cc1Cl (centres undefined)	-6.8	-6.8*	-36%*	-39%*	-36%*	KCNQ2 patch conf=i
C/C(=C\C(=O)c1ccc(F)cc1)NCc1ccc2c(c1)OCO2	·	i	·	·	·
CCOc1cc(CNCCc2ccc(S(N)(=O)=O)cc2)ccc1OCc1ccccc1	·	i	·	·	·
O=C(NCCc1ccccn1)c1cc(-c2ccccc2Cl)nc2ccccc12	0.09	i	·	·	·
CCN(CC(=O)NCc1ccc(Cl)cc1)C(=O)c1oc2ccccc2c1C	-7	-7*	-19%*	i	i	KCNQ2 patch conf=+
COc1cccc(Cn2cc(N)cn2)c1	·	i	·	·	·
C=CCn1c(C2CCCCC2)n[nH]c1=S	·	i	·	·	·
COc1cccc(OCC(=O)Nc2c3c(nn2-c2ccccc2)CS(=O)(=O)C3)c1	1.1	i	·	·	·
Cc1ccc(S(=O)(=O)NCc2c(-c3ccccc3)noc2C)cc1	·	i	·	·	·
SMILES	KCNQ2 enhance	KCNQ2 block	KCNQ2 inh conf	KCNQ1 spec	CHO Tl ctr	others
C=CCn1c(NCc2cc(C)ccc2O)nc2ccccc21	-7.1	-7.1*	-16%*	i	i	KCNQ2 patch conf=+
Cc1cccnc1NC(=O)c1cccc(S(=O)(=O)NCc2ccccc2)c1	0.08	i	·	·	·
COc1ccc(C)cc1Nc1n[n+](-c2ccccc2)c(-c2ccc(C(=O)O)cc2)s1	0.64	i	·	·	·
O=C(N/N=C/c1cc(Br)c(O)c(Br)c1)c1cc2c(ccc3ccccc32)o1	-11	-11*	-53%*	-50%*	-54%*	KCNQ2 patch conf=i
Cc1ccc(Nc2cc(C)nn2-c2nc(C)cc(C)n2)cc1	2	i	·	·	·
CCc1cc(C(=O)OC)c(NC(=O)CC2NCCNC2=O)s1 (centres undefined)	0.96	i	·	·	·
CCn1nc(C)c([N+](=O)[O-])c1C(=O)NNC(=O)c1ccccc1Cl	1.1	i	·	·	·
